Measurements taken from PubChem BioAssay AID1159580 (chemical genetic matrix, 2015).
The whole screen tested about 5,500 compounds, of which about 2,000 (36%) were called active. Roughly 18% stayed inconclusive and do not appear here. Rule as the data show it: active = normalized growth mostly below about 0.91 (no sharp cut-off); inconclusive = no clear call, values can overlap the other calls; inactive = mostly above about 0.92. The list shows a part of the results.

Experiment: chemical genetic growth profiling, strain panel (AID 1159580);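 also: tested at 20 µM; growth read once vehicle control cultures reached saturation at 30 °C; 1 = growth at the plate median or of vehicle wells; lower values mean less growth of the strain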
Conditions: growth OD

Measured: normalized growth

CC(=O)OC(C)(C)[C@@H]1Cc2cc3ccc(=O)oc3cc2O1
inactive: S. cerevisiae deletion strains, locus YJR066W, strain TOR1, stronger effect = lower value 0.928 | S. cerevisiae deletion strains, locus YJR075W, strain HOC1, stronger effect = lower value 0.992 | S. cerevisiae deletion strains, locus YKL009W, strain mrt4, stronger effect = lower value 1.03 | S. cerevisiae deletion strains, locus YKL068W, stronger effect = lower value 1.01 | S. cerevisiae deletion strains, locus YKL085W, strain MDH1 (second series), stronger effect = lower value 0.998 | S. cerevisiae deletion strains, locus YKL085W, strain MDH1, stronger effect = lower value 0.998 | S. cerevisiae deletion strains, locus YKL160W, strain elf1, stronger effect = lower value 1.02 | S. cerevisiae deletion strains, locus YKL190W, strain CNB1, stronger effect = lower value 1.01 | S. cerevisiae deletion strains, locus YKR001C, strain vps1, stronger effect = lower value 1 | S. cerevisiae deletion strains, locus YKR026C, strain gcn3, stronger effect = lower value 0.957 | S. cerevisiae deletion strains, locus YKR091W, strain srl3, stronger effect = lower value 0.975 | S. cerevisiae deletion strains, locus YLL001W, strain dnm1, stronger effect = lower value 0.984 | S. cerevisiae deletion strains, locus YLL026W, stronger effect = lower value 0.97 | S. cerevisiae deletion strains, locus YLL041C, strain sdh2, stronger effect = lower value 0.984 | S. cerevisiae deletion strains, locus YLR027C, strain aat2, stronger effect = lower value 0.962 | S. cerevisiae deletion strains, locus YLR039C, strain RIC1, stronger effect = lower value 1.07 | S. cerevisiae deletion strains, locus YLR058C, strain SHM2, stronger effect = lower value 0.999 | S. cerevisiae deletion strains, locus YLR102C, strain apc9, stronger effect = lower value 1 | S. cerevisiae deletion strains, locus YLR113W, strain HOG1, stronger effect = lower value 1.04 | S. cerevisiae deletion strains, locus YLR221C, strain rsa3, stronger effect = lower value 1.01 | S. cerevisiae deletion strains, locus YLR258W, strain gsy2, stronger effect = lower value 0.951 | S. cerevisiae deletion strains, locus YLR262C, strain YPT6 (second series), stronger effect = lower value 1.01 | S. cerevisiae deletion strains, locus YLR262C, strain YPT6, stronger effect = lower value 1.07 | S. cerevisiae deletion strains, locus YLR268W, strain sec22, stronger effect = lower value 1.04 | S. cerevisiae deletion strains, locus YLR320W, strain mms22, stronger effect = lower value 0.956 | S. cerevisiae deletion strains, locus YLR330W, strain CHS5, stronger effect = lower value 1 | S. cerevisiae deletion strains, locus YLR342W, strain FKS1 (second series), stronger effect = lower value 0.994 | S. cerevisiae deletion strains, locus YLR342W, strain FKS1, stronger effect = lower value 0.969 | S. cerevisiae deletion strains, locus YLR357W, strain rsc2, stronger effect = lower value 0.971 | S. cerevisiae deletion strains, locus YLR370C, strain arc18, stronger effect = lower value 0.973 | S. cerevisiae deletion strains, locus YLR371W, strain rom2, stronger effect = lower value 1.03 | S. cerevisiae deletion strains, locus YLR384C, strain iki3, stronger effect = lower value 0.979 | S. cerevisiae deletion strains, locus YLR418C, strain cdc73, stronger effect = lower value 0.975 | S. cerevisiae deletion strains, locus YML016C, strain PPZ1, stronger effect = lower value 0.999 | S. cerevisiae deletion strains, locus YML032C, strain rad52, stronger effect = lower value 0.987 | S. cerevisiae deletion strains, locus YML120C, strain ndi1, stronger effect = lower value 0.99 | S. cerevisiae deletion strains, locus YML124C, strain tub3, stronger effect = lower value 0.994 | S. cerevisiae deletion strains, locus YMR058W, strain fet3, stronger effect = lower value 0.969 | S. cerevisiae deletion strains, locus YMR078C, strain ctf18, stronger effect = lower value 1.01 | S. cerevisiae deletion strains, locus YMR125W, strain sto1, stronger effect = lower value 0.941 | S. cerevisiae deletion strains, locus YMR129W, stronger effect = lower value 0.962 | S. cerevisiae deletion strains, locus YMR205C, strain PFK2, stronger effect = lower value 0.915 | S. cerevisiae deletion strains, locus YMR223W, strain ubp8, stronger effect = lower value 0.982 | S. cerevisiae deletion strains, locus YMR231W, strain pep5, stronger effect = lower value 0.968 | S. cerevisiae deletion strains, locus YMR263W, strain SAP30, stronger effect = lower value 0.997 | S. cerevisiae deletion strains, locus YMR307W, strain GAS1, stronger effect = lower value 1.03 | S. cerevisiae deletion strains, locus YNL067W, strain RPL9B, stronger effect = lower value 0.999 | S. cerevisiae deletion strains, locus YNL071W, strain lat1, stronger effect = lower value 0.985 | S. cerevisiae deletion strains, locus YNL183C, strain NPR1, stronger effect = lower value 0.983 | S. cerevisiae deletion strains, locus YNL209W, strain ssb2, stronger effect = lower value 0.975 | S. cerevisiae deletion strains, locus YNL233W, strain BNI4, stronger effect = lower value 0.988 | S. cerevisiae deletion strains, locus YNL248C, strain rpa49, stronger effect = lower value 1.02 | S. cerevisiae deletion strains, locus YNL250W, strain rad50, stronger effect = lower value 1.01 | S. cerevisiae deletion strains, locus YNL271C, strain bni1, stronger effect = lower value 1 | S. cerevisiae deletion strains, locus YNL298W, strain CLA4, stronger effect = lower value 1.01 | S. cerevisiae deletion strains, locus YNL307C, strain MCK1, stronger effect = lower value 1 | S. cerevisiae deletion strains, locus YNL322C, strain KRE1 (second series), stronger effect = lower value 0.951 | S. cerevisiae deletion strains, locus YNR049C, strain mso1, stronger effect = lower value 0.955 | S. cerevisiae deletion strains, locus YNR052C, strain pop2, stronger effect = lower value 1 | S. cerevisiae deletion strains, locus YOL012C, strain htz1 0.921 | S. cerevisiae deletion strains, locus YOL147C, strain pex11, stronger effect = lower value 0.997 | S. cerevisiae deletion strains, locus YOR001W, strain rrp6, stronger effect = lower value 1.01 | S. cerevisiae deletion strains, locus YOR061W, strain CKA2, stronger effect = lower value 1.01 | S. cerevisiae deletion strains, locus YOR069W, strain VPS5, stronger effect = lower value 1 | S. cerevisiae deletion strains, locus YOR070C, strain gyp1, stronger effect = lower value 0.995 | S. cerevisiae deletion strains, locus YOR080W, strain dia2, stronger effect = lower value 0.982 | S. cerevisiae deletion strains, locus YOR083W, strain WHI5, stronger effect = lower value 1.02 | S. cerevisiae deletion strains, locus YOR106W, strain vam3, stronger effect = lower value 1.02 | S. cerevisiae deletion strains, locus YOR136W, strain idh2, stronger effect = lower value 0.999 | S. cerevisiae deletion strains, locus YOR144C, strain elg1, stronger effect = lower value 1 | S. cerevisiae deletion strains, locus YOR184W, strain ser1, stronger effect = lower value 0.968 | S. cerevisiae deletion strains, locus YOR231W, strain MKK1, stronger effect = lower value 0.963 | S. cerevisiae deletion strains, locus YOR265W, strain rbl2, stronger effect = lower value 0.976 | S. cerevisiae deletion strains, locus YOR270C, strain vph1, stronger effect = lower value 0.935 | S. cerevisiae deletion strains, locus YOR290C, strain snf2, stronger effect = lower value 0.916 | S. cerevisiae deletion strains, locus YOR316C, strain cot1, stronger effect = lower value 0.995 | S. cerevisiae deletion strains, locus YPL051W, strain arl3, stronger effect = lower value 1 | S. cerevisiae deletion strains, locus YPL078C, strain atp4, stronger effect = lower value 0.993 | S. cerevisiae deletion strains, locus YPL106C, strain sse1, stronger effect = lower value 0.946 | S. cerevisiae deletion strains, locus YPL240C, strain hsp82, stronger effect = lower value 0.995 | S. cerevisiae deletion strains, locus YPL241C, strain CIN2, stronger effect = lower value 0.996 | S. cerevisiae deletion strains, locus YPL256C, strain CLN2, stronger effect = lower value 0.962 | S. cerevisiae deletion strains, locus YPR119W, strain clb2, stronger effect = lower value 1.02 | S. cerevisiae deletion strains, locus YPR141C, strain kar3, stronger effect = lower value 1 | S. cerevisiae deletion strains, locus YPR163C, strain tif3, stronger effect = lower value 1 | S. cerevisiae deletion strains, locus YPR167C, strain met16, stronger effect = lower value 1 | S. cerevisiae deletion strains, strain wtn01, stronger effect = lower value 1.01 | S. cerevisiae strains, strain wild type, stronger effect = lower value 1
